In the library only some 4% were active in any assay of this set; here they are far more common.
TRPM1 prom inh: MITF TRPM1 promoter inhibition in SK-MEL-5 cells; SK-MEL-5 TRPM1 promoter luciferase, 24 h; 330,000 tested, 0.83% active; inhibition, % at 12.5 µM;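 active = mean inhibition across replicates of 60% or more, whatever share of single replicates reaches that level; inconclusive = some that reach 60%, reason not given; inactive = mean inhibition across replicates below 60%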
esBAF inh: SWI/SNF esBAF complex inhibition. mouse ES cells, Bmi1-luciferase knock-in reporter, 24 h; 100% = twice the neutral-well signal. reporter increase, % at 12.5 µM. 350,000 tested, 2% active. AID 602393; in the data active = activation above about 40%; inconclusive = no clear call, values can overlap the other calls;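 note: 0% = median of the plate's neutral control wells and 100% = double that signal; a rise in the Bmi1 reporter signal indicates esBAF inhibition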
PAX8 inh HTS: PAX8 transcriptional activity inhibition. 360,000 tested, 1.2% active. RMG-I TPO-luciferase reporter, SteadyGlo, 24 h. AID 652154. inhibition, % at 12.6 µM;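 active = mean replicate inhibition at least 60% with every replicate also reaching 60%; inconclusive = only one of the two criteria is met; inactive = mean below 60% and not all replicates reaching 60%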;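 note: luciferase light reporting Pax8 driven TPO promoter activity; plate controls were median of neutral control wells for no effect and mitoxantrone controls for full effect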
EWS-Fli block: inhibitors of EWS/Fli oncoprotein transcriptional activity | A673 NR0B1-luciferase reporter, viability-normalised | inhibition, % at 12.6 µM | 350,000 tested, 0.67% active | AID 651661;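 active = mean inhibition of at least 50% after viability correction, with every replicate also passing that limit; inconclusive = mean reaches 50% but only one of two replicates passes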;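 note: firefly luciferase signal divided by Alamar Blue viability fluorescence both relative to DMSO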
MITF act: increases MITF-driven TRPM1 promoter luciferase signal; 300,000 tested, 0.75% active; activation, % at 12.5 µM; SK-MEL-5 TRPM1-promoter luciferase, 24 h; % of positive control, neutral wells = 0;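 active = mean activation of at least 80% with every replicate also reaching 80%; inconclusive = mean reaches 80% but some replicate falls short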;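 note: 0% = neutral control wells and 100% = parthenolide positive control wells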
Wnt bcat act: activates Wnt/beta-catenin signaling in a reporter cell assay. 300,000 tested, 1.2% active. activation, % at 9.35 µM. activator, plate reader; in the data active = activation above about 30%, passing the limit was not always enough; inconclusive = no clear call, values can overlap the other calls;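 note: 0% = neutral control wells and 100% = positive control wells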
Starred values were filed as active, the others as inactive; ? = inconclusive; nt = not tested or not shown.

SMILES	TRPM1 prom inh	esBAF inh	PAX8 inh HTS	EWS-Fli block	MITF act	Wnt bcat act
Cc1cccc(S(=O)(=O)N2[C@@H]3c4ccc(-c5ccc(F)cc5)c(=O)n4C[C@H]2[C@H](CO)[C@H]3C(=O)O)c1	nt	0	nt	0	nt	nt
NC(Cc1ccc(F)cc1)c1csc(Nc2ncccn2)n1 (configuration not stated)	nt	nt	74*	-9	nt	-1
O=C(O)[C@@H]1[C@@H](CO)[C@@H]2Cn3c(ccc(C4=CCCC4)c3=O)[C@H]1N2C(=O)Cc1ccccn1	nt	2	nt	1	nt	nt
CC1(C)C[C@H]2C=C(C=O)[C@]3(C=O)C[C@]3(C)[C@H]2C1	88*	-54	nt	28	-87	-1
O=C(c1ccccc1)C(CN1CCCC1)c1ccccc1 (configuration not stated)	nt	nt	100*	nt	-99	nt
O=C1CNC[C@@H]2[C@H](c3ccc(Br)cc3)[C@@H](CO)N12	nt	nt	-27	-7	nt	nt
O=C(Cc1ccccn1)N1CCCCN2[C@H](CO)[C@@H](c3ccc(-c4ccc(F)cc4)cc3)[C@H]2C1	nt	nt	0	-2	nt	nt
C[C@H]1CN([C@@H](C)CO)C(=O)CCCn2cc(nn2)CO[C@H]1CN(C)C(=O)Oc1cccc2ccccc12	nt	2	-2	3	nt	nt
C=CCNC(=S)Nc1ccc(OC(=O)Nc2ccc(Cl)c(Cl)c2)cc1	-4	-1	2	0	1	2
CCOc1ccc(-c2cc(C)[n+](CCN3CCOCC3)c(-c3ccc(OCC)cc3)c2)cc1	43	-9	98*	7	nt	0
COc1ccc(-c2ccc([C@H]3[C@@H](CO)N4CCCCN(C(=O)Cc5ccccc5)C[C@@H]34)cc2)cc1	nt	nt	-13	nt	nt	nt
COC(=O)C1=C(c2ccc(OCc3ccccc3)cc2)C[C@@H]2CC[C@H]1N2C(=O)NCc1ccc([N+](=O)[O-])cc1	14	8	68*	10	-8	-5
c1ccc(CNC2CCCCCCC2)cc1 (tested in a mixture with another compound)	-14	nt	nt	-3	14	3
O=C(Cc1ccccn1)N1CCCCN2[C@@H](CO)[C@H](c3ccc(C#Cc4ccccc4)cc3)[C@@H]2C1	nt	nt	7	-1	nt	nt
COC(=O)C1=C(C(=O)OC)SC2(S1)C(C(=O)OC)=C(C(=O)OC)Sc1c2ssc1=O	101*	nt	26	45	-101	-4
C=CCN1C(=O)NC(=O)/C(=C/C=C/c2ccccc2)C1=O	94*	7	45	31	-94	3
O=C(Cc1ccccc1)N1CCCCN2[C@H](CO)[C@H](c3ccc(C#CC4(O)CCCC4)cc3)[C@@H]2C1	nt	nt	7	8	nt	nt
O=[N+]([O-])c1ccc(N(CCO)CCO)c2c1no[n+]2[O-]	nt	-18	109*	20	nt	-10
O=C(O)[C@@H]1[C@@H](CO)[C@@H]2Cn3c(ccc(-c4ccncc4)c3=O)[C@H]1N2C(=O)C1CC1	nt	1	2	0	nt	nt
CN(C)C(=O)Oc1c(Cl)cc(Cl)c2cccnc12	-1	-8	-18	-7	-2	48*
Cc1cc([N+](=O)[O-])c2ccccc2[n+]1[O-]	78*	nt	nt	nt	nt	nt
Cc1ccc(C(=O)N[C@@H](C)CN2C3=NC[C@@H](Cc4ccccc4)N3C[C@H]2Cc2ccc(O)cc2)cc1Br	nt	nt	111*	24	nt	24
O=C(O)c1ccc(-[n+]2c(-c3ccccc3)cc(-c3ccccc3)cc2-c2ccccc2)cc1	-9	-16	16	1	7	-2
COC(=O)[C@H]1[C@H](CO)[C@H]2Cn3c(ccc(C4=CCCC4)c3=O)[C@@H]1N2CC1CCCC1	nt	nt	nt	-5	nt	nt
CC(=O)O[C@H]1[C@H]2O[C@]23[C@@H]2CC[C@]4(O)C[C@@H](O)CC[C@]4(C)C2CC[C@]3(C)[C@H]1c1ccc(=O)oc1 (some centres not stated)	79*	-7	nt	nt	-77	nt
SMILES	TRPM1 prom inh	esBAF inh	PAX8 inh HTS	EWS-Fli block	MITF act	Wnt bcat act
COC(=O)N1Cc2ccccc2-n2nncc2C1	nt	2	7	-9	nt	-3
COc1ccc(C#Cc2ccc([C@H]3[C@H](CO)N4CCCCN(C(=O)Cc5ccncc5)C[C@@H]34)cc2)cc1	nt	nt	-1	nt	nt	nt
CCCN1[C@@H]2c3cccc(=O)n3C[C@H]1[C@H](CO)[C@H]2C(=O)N(C)C	nt	-2	nt	0	nt	nt
CC1CCC(C(C)C)C(OC(=O)Cn2c(COc3ccccc3)[n+](C)c3ccccc32)C1 (configuration not stated)	97*	-31	91*	20	-96	-1
C/C=C/c1ccc([C@H]2[C@@H](CO)N3CCCCN(C(=O)Cc4ccncc4)C[C@@H]23)cc1	nt	-2	6	3	nt	nt
CNC(=O)Oc1ccc(-c2cn3cc(C)ccc3n2)cc1	20	nt	40	70*	-19	-5
Cc1nc2c(=O)n(C)c(=O)nc-2n(C)n1	110*	nt	nt	nt	-109	nt
Cc1ccsc1/C=C1\C(=O)NC(=S)N(C)C1=O	70*	-1	-2	41	-70	2
C/C=C/c1ccc(C2[C@@H]3CN(C(=O)C4CC4)C[C@H]2N3)cc1 (some centres not stated)	nt	nt	0	5	nt	nt
COC(=O)C1=C(c2cccc(OCc3ccccc3)c2)C[C@@H]2CC[C@H]1N2C(=O)NCc1cccc(C(F)(F)F)c1	4	12	37	18	-4	0
Cc1cccc(C)c1-n1nnnc1C(c1cccc2ccccc12)N1CCC(n2c(=O)[nH]c3ccccc32)CC1 (configuration not stated)	nt	-5	-10	10	nt	-3
C=C1C(=O)O[C@H]2C[C@@H](C)[C@@H]3C=CC(=O)[C@@]3(C)C[C@H]12	nt	nt	108*	59*	nt	-21
C=C1C(=O)OC2CC(C)C3C=CC(=O)C3(C)C(O)C12 (configuration not stated)	100*	nt	nt	nt	-99	nt
O=c1[nH]c2ccccc2n1C1CCN(C(c2ccccc2OC(F)(F)F)c2nnnn2Cc2ccccc2)CC1 (configuration not stated)	nt	-2	84*	2	nt	-3
COC(=O)[C@@H]1[C@@H](CO)[C@@H]2Cn3c(ccc(C4=CCCC4)c3=O)[C@H]1N2CC1CCCCC1	nt	2	nt	1	nt	nt
COc1cccc(-c2ccc([C@@H]3[C@H](CO)N4CCCCN(C(=O)Cc5ccncc5)C[C@@H]34)cc2)c1	nt	nt	-2	nt	nt	nt
O=C1C(=O)N(c2ccccc2)P(=O)(N(CCCl)CCCl)N1c1ccccc1	-91	27	-228	10	99*	37*
COc1cccc(CNC(=O)CCC(=O)N2C[C@H]3C[C@H](C2)c2cccc(=O)n2C3)c1OC	-3	1	nt	4	5	1
O=C(O)[C@H]1[C@H](CO)[C@H]2Cn3c(ccc(C4=CCCC4)c3=O)[C@@H]1N2C(=O)Cc1ccccn1	nt	1	nt	3	nt	nt
COCCCn1c(N)c(C(=O)OCCOC)c2nc3ccccc3nc21	12	3	nt	nt	nt	-3
C=C1C(=O)O[C@H]2[C@H]1[C@H](OC(=O)CC(=O)O[C@@H]1C[C@@H](C)[C@@H]3C=CC(=O)[C@@]3(C)[C@H]3OC(=O)C(=C)[C@H]13)C[C@@H](C)[C@H]1C=CC(=O)[C@]12C	10	-16	68*	4	-9	14

Source: PubChem BioAssay (Broad Institute)
